The panel holds about 79,000 compounds, 15% with a hit somewhere; the sample as a whole holds those more often. The source made the active and inactive calls. No stated cut-off is given here; in the data, active means growth inhibition above about 70%; inactive means the rest.
Tests used:
[1] = NCI Yeast Anticancer Drug Screen. Data for the rad52 strain (AID 147);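 further: 0% = growth of vehicle-treated control cultures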; conditions: S. cerevisiae rad52 mutant growth inhibition, stronger effect = higher value
In short: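 Genetically altered yeast (DNA damage repair defect) treated with compound; inhibition calculated relative to vehicle.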

[2] = NCI Yeast Anticancer Drug Screen. Data for the wt1 strain (AID 149);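 further: 0% = growth of vehicle-treated wt1 cultures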; conditions: S. cerevisiae wt1 strain (SPY 50644) growth inhibition, stronger effect = higher value
In short: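 Each compound is tested on wt1 yeast and the loss of growth versus vehicle gives the inhibition value.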

[3] = NCI Yeast Anticancer Drug Screen. Data for the rad50EPP+ strain (AID 151);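 further: 0% = growth of vehicle-treated control cultures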; conditions: S. cerevisiae rad50 mutant strain, stronger effect = higher value
In short: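 Strain rad50EPP+; compound exposure; % growth inhibition vs vehicle.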

[4] = NCI Yeast Anticancer Drug Screen. Data for the rad50 strain (AID 155);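 further: 0% = growth of vehicle-only cultures of the same strain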; conditions: S. cerevisiae rad50 strain growth inhibition, stronger effect = higher value
In short: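 Vehicle-treated cultures provide the reference for the growth inhibition reported for compound-exposed, repair-deficient yeast.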

[5] = NCI Yeast Anticancer Drug Screen. Data for the mec2-1 strain (AID 157); conditions: S. cerevisiae mec2-1 strain, stronger effect = higher value
In short: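 Cells of the genetically defined mec2-1 yeast strain are incubated with test compound. Inhibition of growth is calculated against vehicle-treated controls.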

[6] = NCI Yeast Anticancer Drug Screen. Data for the rad14 strain (AID 159);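 further: 0% = growth of vehicle-treated control cultures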; conditions: S. cerevisiae rad14 strain growth inhibition, stronger effect = higher value
In short: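 Inhibition of growth is reported for a repair-deficient yeast mutant following compound treatment, calculated relative to cultures that received vehicle.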

[7] = NCI Yeast Anticancer Drug Screen. Data for the sgs1 mgt1 strain (AID 161);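 further: 0% = growth of cultures given vehicle only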; conditions: S. cerevisiae sgs1 mgt1 strain, stronger effect = higher value
In short: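 Test agents were incubated with a DNA-repair-mutant yeast strain. Growth was then read and compared against vehicle-treated controls.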

[8] = NCI Yeast Anticancer Drug Screen. Data for the CLN2oe strain (AID 163);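 further: 0% = growth of vehicle-only control cultures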; conditions: S. cerevisiae CLN2oe strain, stronger effect = higher value
In short: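 Strain altered in cell-cycle control, incubated with compound; growth compared to solvent-treated controls.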

[9] = NCI Yeast Anticancer Drug Screen. Data for the cln2 rad14 strain (AID 165);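 further: 0% = growth equal to vehicle treated cultures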; conditions: S. cerevisiae cln2 rad14 strain, stronger effect = higher value
In short: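 The screen exposed genetically defined yeast (cln2 rad14) to test compounds and scored growth inhibition relative to vehicle-treated controls.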

[10] = NCI Yeast Anticancer Drug Screen. Data for the bub3 strain (AID 167); conditions: S. cerevisiae bub3 mutant strain, stronger effect = higher value
In short: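 Mutant yeast screening strain plus compound; vehicle-treated cultures serve as the 0% inhibition reference.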

[11] = NCI Yeast Anticancer Drug Screen. Data for the wt2 strain (AID 169); conditions: S. cerevisiae wt2 strain growth inhibition, stronger effect = higher value
In short: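 Steps: yeast strain treated with compound; growth recorded; inhibition calculated relative to cultures given vehicle alone.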

[12] = NCI Yeast Anticancer Drug Screen. Data for the mlh1 strain (AID 171);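 further: 0% = growth of vehicle-treated control cultures of the same strain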; conditions: S. cerevisiae mlh1 strain growth inhibition, stronger effect = higher value
In short: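 Yeast screen: mutant strain plus compound, growth scored against vehicle control wells.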

[13] = NCI Yeast Anticancer Drug Screen. Data for the sgs1 strain (AID 173);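 further: 0% = growth of vehicle-only control cultures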; conditions: S. cerevisiae sgs1 mutant, stronger effect = higher value
In short: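 Inhibition of yeast growth served as the measure. The mutant strain was treated with each compound, and growth was normalised to cultures receiving vehicle alone.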

[14] = NCI Yeast Anticancer Drug Screen. Data for the mlh1 rad18 strain (AID 175); conditions: S. cerevisiae mlh1 rad18 strain growth inhibition, stronger effect = higher value
In short: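 Compound-treated yeast growth, normalised to vehicle controls. Strain bears defined DNA repair mutations.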

[15] = NCI Yeast Anticancer Drug Screen. Data for the rad18 strain (AID 177); conditions: S. cerevisiae rad18 mutant growth inhibition, stronger effect = higher value
In short: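 Inhibition values reflect reduced yeast growth compared with vehicle-treated controls, using a strain engineered with a DNA damage repair defect.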

[16] = at 5.0 µM (retest, dose inferred, filed as 0.5)
[17] = at 50.0 µM (retest, dose inferred, filed as 5.0)

Measured: growth inhibition

CCOC(=O)C1=C(C)NC(C)=C(C(=O)OCC)C1c1ccc(C)cc1
active: [1]; at 33.0 µM 97% | [1]; at 100.0 µM 95% | [2]; at 33.0 µM 97% | [2]; at 100.0 µM 96% | [4]; at 33.0 µM 96% | [4]; at 50.0 µM 88.7% | [4]; at 100.0 µM 96% | [5]; at 33.0 µM 97% | [5]; at 50.0 µM 91.5% | [5]; at 100.0 µM 95% | [6]; at 33.0 µM 96% | [6]; at 100.0 µM 93% | [7]; [17] 75% | [7]; at 50.0 µM 91.8% | [8]; at 33.0 µM 96% | [8]; at 100.0 µM 95% | [9]; at 50.0 µM 90% | [10]; at 3.7 µM 78% | [10]; at 11.0 µM 91% | [10]; at 33.0 µM 97% | [10]; [17] 90% | [10]; at 50.0 µM 91.3% | [10]; at 100.0 µM 95% | [11]; at 33.0 µM 96% | [11]; at 100.0 µM 96% | [12]; at 33.0 µM 96% | [12]; at 100.0 µM 95% | [13]; at 33.0 µM 98% | [13]; at 100.0 µM 96% | [14]; [17] 79% | [14]; at 50.0 µM 90.2% | [15]; at 33.0 µM 96% | [15]; at 100.0 µM 96%
inactive: [1]; at 1.2 µM 27% | [1]; at 3.7 µM 43% | [1]; at 11.0 µM 64% | [2]; at 1.2 µM 28% | [2]; at 3.7 µM 19% | [2]; at 11.0 µM 57% | [3]; at 1.2 µM -21% | [3]; at 3.7 µM -27% | [3]; at 11.0 µM -25% | [3]; at 33.0 µM -13% | [3]; at 100.0 µM 27% | [4]; at 1.2 µM 30% | [4]; at 3.7 µM 31% | [4]; [16] -24% | [4]; at 11.0 µM 59% | [4]; [17] 21% | [5]; at 1.2 µM 27% | [5]; at 3.7 µM -6% | [5]; [16] -24% | [5]; at 11.0 µM 39% | [5]; [17] 7% | [6]; at 1.2 µM 17% | [6]; at 3.7 µM 14% | [6]; at 11.0 µM 69% | [7]; [16] -20% | [8]; at 1.2 µM 26% | [8]; at 3.7 µM 13% | [8]; at 11.0 µM 33% | [9]; [16] -31% | [9]; [17] 29% | [10]; at 1.2 µM 61% | [10]; [16] -13% | [11]; at 1.2 µM 5% | [11]; at 3.7 µM 7% | [11]; at 11.0 µM 53% | [12]; at 1.2 µM 8% | [12]; at 3.7 µM 9% | [12]; at 11.0 µM 55% | [13]; at 1.2 µM 15% | [13]; at 3.7 µM 21% | [13]; at 11.0 µM 66% | [14]; [16] -37% | [15]; at 1.2 µM -2% | [15]; at 3.7 µM -2% | [15]; at 11.0 µM 20%

OCCNCCOc1ccc(/C(=C(/Cl)c2ccccc2)c2ccccc2)cc1
inactive: [1]; at 1.2 µM -38% | [1]; at 3.7 µM -36% | [1]; at 11.0 µM -20% | [2]; at 1.2 µM -25% | [2]; at 3.7 µM -26% | [2]; at 11.0 µM -3% | [3]; at 1.2 µM -34% | [3]; at 3.7 µM -28% | [3]; at 11.0 µM -56% | [4]; at 1.2 µM 12% | [4]; at 3.7 µM 1% | [4]; [16] 40% | [4]; at 11.0 µM 29% | [5]; at 1.2 µM -28% | [5]; at 3.7 µM -32% | [5]; [16] 3% | [5]; at 11.0 µM -2% | [6]; at 1.2 µM -9% | [6]; at 3.7 µM -8% | [7]; [16] 36% | [8]; at 1.2 µM -13% | [8]; at 3.7 µM 0% | [8]; at 11.0 µM 25% | [9]; [16] 59% | [10]; at 1.2 µM -8% | [10]; at 3.7 µM -5% | [10]; [16] 32% | [10]; at 11.0 µM 13% | [11]; at 1.2 µM -47% | [11]; at 3.7 µM -48% | [11]; at 11.0 µM -6% | [12]; at 1.2 µM 7% | [12]; at 3.7 µM 12% | [12]; at 11.0 µM 67% | [14]; [16] 43% | [15]; at 1.2 µM -8% | [15]; at 3.7 µM -6% | [15]; at 11.0 µM 24%
active: [1]; at 33.0 µM 98% | [1]; at 100.0 µM 97% | [2]; at 33.0 µM 98% | [2]; at 100.0 µM 97% | [3]; at 33.0 µM 70% | [3]; at 100.0 µM 98% | [4]; at 33.0 µM 98% | [4]; [17] 98% | [4]; at 50.0 µM 87.1% | [4]; at 100.0 µM 97% | [5]; at 33.0 µM 98% | [5]; [17] 99% | [5]; at 50.0 µM 94.3% | [5]; at 100.0 µM 97% | [6]; at 11.0 µM 76% | [6]; at 33.0 µM 98% | [6]; at 100.0 µM 97% | [7]; [17] 98% | [7]; at 50.0 µM 93.8% | [8]; at 33.0 µM 99% | [8]; at 100.0 µM 98% | [9]; [17] 98% | [9]; at 50.0 µM 93.2% | [10]; at 33.0 µM 99% | [10]; [17] 99% | [10]; at 50.0 µM 92.7% | [10]; at 100.0 µM 97% | [11]; at 33.0 µM 98% | [11]; at 100.0 µM 97% | [12]; at 33.0 µM 98% | [12]; at 100.0 µM 98% | [14]; [17] 99% | [14]; at 50.0 µM 90% | [15]; at 33.0 µM 98% | [15]; at 100.0 µM 98%

— PubChem BioAssay (NCI)
